A selection: hits, their analogues and other compounds. The true share with any hit is near 11%.
Luciferase inh: Firefly luciferase inhibition profiling of diverse chemical library using quantitative high-throughput screening; AID 1347043, 2019; purified P. pyralis luciferase, luminescence, biochemical; Luciferin 4-monooxygenase (Photinus pyralis), P08659; Potency, µM (titrated, usually from 115 µM), usual class: inhibitors; 2.5% of 76,000 active; also: nearly all actives have a fitted effect of over 65% in size
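Cell-free enzyme assay, 10nM P. pyralis luciferase, luciferin and ATP each at 10uM. Inhibition profiled over a 6-point titration, read as luminescence.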
hNpr1 antagonist: Natriuretic polypeptide receptor (hNpr1) antagonism - Primary qHTS. Atrial natriuretic peptide receptor 1 (Homo sapiens), P16066. HEK293 hNpr1 GloSensor cGMP, ANP-stimulated luminescence. Potency, µM (doses to about 46.3 µM), inactives show top-dose activity change, negative = inhibition, usual class: inhibitors. 1.6% of 76,000 active; calls by dose curve; also: nearly all actives have a fitted effect of over 60% in size
Target sequence (P16066 whole entry, looked up): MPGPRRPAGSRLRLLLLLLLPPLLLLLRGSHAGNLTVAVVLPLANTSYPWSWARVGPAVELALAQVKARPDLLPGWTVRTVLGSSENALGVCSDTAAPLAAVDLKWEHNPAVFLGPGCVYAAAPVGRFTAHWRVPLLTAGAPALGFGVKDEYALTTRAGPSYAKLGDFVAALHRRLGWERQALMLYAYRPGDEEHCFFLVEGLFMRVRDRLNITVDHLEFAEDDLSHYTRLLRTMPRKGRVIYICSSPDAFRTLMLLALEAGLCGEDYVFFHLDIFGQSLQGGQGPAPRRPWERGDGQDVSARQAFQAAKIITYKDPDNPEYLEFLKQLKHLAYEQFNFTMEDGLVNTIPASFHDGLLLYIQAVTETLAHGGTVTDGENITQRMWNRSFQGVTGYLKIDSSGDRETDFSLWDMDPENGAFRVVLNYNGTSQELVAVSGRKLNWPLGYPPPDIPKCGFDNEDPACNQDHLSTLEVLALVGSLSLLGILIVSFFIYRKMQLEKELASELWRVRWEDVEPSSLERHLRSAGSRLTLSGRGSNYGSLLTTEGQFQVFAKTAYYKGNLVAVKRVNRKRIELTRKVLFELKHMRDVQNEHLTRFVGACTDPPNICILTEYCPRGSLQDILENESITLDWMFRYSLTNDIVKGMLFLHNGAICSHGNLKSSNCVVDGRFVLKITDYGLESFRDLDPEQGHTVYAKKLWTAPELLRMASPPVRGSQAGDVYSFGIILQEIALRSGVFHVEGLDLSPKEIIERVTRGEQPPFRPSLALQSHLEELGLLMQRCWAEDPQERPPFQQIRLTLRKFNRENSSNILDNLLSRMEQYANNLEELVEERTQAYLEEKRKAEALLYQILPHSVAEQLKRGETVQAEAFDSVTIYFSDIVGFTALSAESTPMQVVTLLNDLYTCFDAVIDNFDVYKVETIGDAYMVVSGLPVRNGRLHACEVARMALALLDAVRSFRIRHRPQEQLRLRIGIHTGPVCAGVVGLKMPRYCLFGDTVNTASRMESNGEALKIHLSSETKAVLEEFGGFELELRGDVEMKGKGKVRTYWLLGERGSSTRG
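HEK293 cells stably expressing human Npr1 and cGMP GloSensor pGS-40F, loaded 2 h with 2% GloSensor reagent, given compound 30 min at room temperature. Luminescence read before and 20 min after 0.1 nM hNppA.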
HEK cytotox: Cytotoxic Profiling in HEK 293 Cell Line of Diverse Libraries Using Quantitative High-Throughput Screening; HEK 293 viability, ATP luminescence (CellTiter-Glo), 48-72 h; Potency, µM (doses to about 115 µM), without a hit: at the top dose activity change, negative = cytotoxicity, usual class: inhibitors; 6.6% of 94,000 active; AID 1345083, 2018; also: nearly all actives have a fitted effect of over 60% in size
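HEK 293 cells seeded at 250 cells/well were exposed to compound for 48 or 72 hr at 37 degree Celsius. Viability taken as ATP content by CellTiter-Glo luminescence.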
NIH3T3 tox: Cytotoxic Profiling in NIH 3T3 Cell Line of Diverse Libraries Using Quantitative High-Throughput Screening. 4.3% of 94,000 active. AID 1345082, 2018. Potency, µM (doses to about 96.7 µM), for inactives: at the highest dose activity change, negative = cytotoxicity, most hits filed as inhibitors. NIH 3T3 viability, CellTiter-Glo ATP luminescence, 48-72 h; also: nearly all actives have a fitted effect of over 55% in size
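ATP-dependent luminescence (CellTiter-Glo) served as the viability signal for NIH 3T3 cells treated with compound for 48 or 72 hr at 37 °C.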
An asterisk follows results filed as active; [ ] = dose if it differs, or a comment. Unless noted, calls follow the shape of the dose curve; as a rule, active = well fitted curve in the direction sought with a large enough effect; inconclusive = small, poorly fitted or top-dose-only effect, or another doubt; inactive = no such curve, though single readings can be large; an effect the other way counts as inactive or inconclusive. % is scaled to controls: 0 for no effect and ±100 for the full control effect; potency is read from the fitted curve at half-maximal effect.

For COc1ccc(C(=O)N2CCC3(CC2)NC(=O)N(Cc2ccccc2)C3=O)cc1F the results were Luciferase inh inactive, hNpr1 antagonist inconclusive, HEK cytotox inconclusive and NIH3T3 tox -20%.
For COc1cccc(-c2ccc(CN3CCCC(NC(=O)c4ccccc4C)C3)cc2)c1 (stereo not drawn) the results were HEK cytotox 22µM* and NIH3T3 tox 40µM*.
Screening CC(C)C[C@@H]1N[C@H](C(=O)NCCCn2ccnc2)Cc2c[nH]c3cccc1c23 returned Luciferase inh inactive, hNpr1 antagonist 2%[70.6 µM], HEK cytotox inconclusive and NIH3T3 tox inconclusive.
`CC(C)=CCC1(CO)CCCN(c2ccnc(N)n2)C1` (stereo not drawn) gave Luciferase inh inactive, hNpr1 antagonist -4%, HEK cytotox inconclusive and NIH3T3 tox -6%.
For O=C(N[C@@H]1CN(C(=O)Cc2c[nH]c3ccccc23)C[C@H]1CO)c1ccccc1 the results were HEK cytotox -10% and NIH3T3 tox -17%.
O=C(NC1CCCC1)N1CCCC(c2nn(-c3ccccn3)c(=O)[nH]2)C1 (stereo not drawn) was read as HEK cytotox inactive and NIH3T3 tox -4%.
Cc1ccc(-c2cc3c(ccn3C)c(C(=O)NCc3cccnc3)n2)cn1 was read as Luciferase inh inactive, hNpr1 antagonist 8%[70.6 µM], HEK cytotox inconclusive and NIH3T3 tox 35µM*.
`COc1cccc(-c2ccc(CN3CCCC(NC(=O)c4ccc(C)cc4)C3)cc2)c1` (stereo not drawn) gave HEK cytotox 22µM* and NIH3T3 tox inconclusive.
`COc1ccc(-c2cc(N3CCCC(NC(=O)c4ccc(C)s4)C3)n[nH]2)cc1` (stereo not drawn) gave Luciferase inh 28µM*, hNpr1 antagonist -14%, HEK cytotox inconclusive and NIH3T3 tox inconclusive.
CN(Cc1ccc(N2CCCCC2)cc1)C(=O)CCC[C@H]1NC[C@@H]2C[C@H]1CN(Cc1ccccc1)C2 was read as Luciferase inh inactive, hNpr1 antagonist -2%, HEK cytotox inconclusive and NIH3T3 tox 18µM*.
CC1(C)[C@H]2CC[C@@H](CNC(=O)Cc3cccc(Cl)c3)[C@@H]1C2 was read as Luciferase inh inactive, hNpr1 antagonist 8%[70.6 µM], HEK cytotox 100µM* and NIH3T3 tox inconclusive.
For Cc1nn(-c2ccccc2)c(Oc2ccccc2F)c1CCC(=O)NCc1ccco1 the results were Luciferase inh inactive, hNpr1 antagonist inconclusive, HEK cytotox 45µM* and NIH3T3 tox inconclusive.
For COCc1ccc2c(c1)c(OC(C)(C)C(=O)NC1CCN(C)CC1)nn2CCC(C)C the results were Luciferase inh inactive, hNpr1 antagonist 3%[70.6 µM], HEK cytotox inconclusive and NIH3T3 tox 89µM*.
Screening COc1cc(NC(=O)O[C@@H]2CC[C@]3(C)C(CC[C@@H](O)[C@H]3CC(=O)N3CC[C@@H](O)C3)[C@]2(C)CO)cc(OC)c1OC (stereo partly drawn) returned Luciferase inh inactive, hNpr1 antagonist 1%, HEK cytotox 1% and NIH3T3 tox -11%.
`COc1ccc(NC(=O)Nc2cccc(-c3ccc(N4CCC(C)CC4)nn3)c2)cc1OC` gave Luciferase inh 0.1µM*, hNpr1 antagonist 3.2µM*, HEK cytotox inconclusive and NIH3T3 tox inconclusive.
`CC(C)c1ccc(CC(=O)N2CCCc3ncc(C(=O)NCCc4c[nH]c5ccccc45)cc32)cc1` gave Luciferase inh inactive, hNpr1 antagonist -5%, HEK cytotox 25µM* and NIH3T3 tox 11µM*.
COc1ccccc1CCC(=O)N1CCN(c2cc(-c3ccc(Cl)cc3)[nH]n2)CC1 was read as Luciferase inh inactive, hNpr1 antagonist -17%, HEK cytotox inconclusive and NIH3T3 tox 32µM*.
COc1ccc(-n2nc3n(c2=O)CCN(Cc2ccsc2)C3)cc1 was read as HEK cytotox inconclusive and NIH3T3 tox 32µM*.
For NC(=O)COc1ccccc1OC[C@@H]1CCCN2CCCC[C@H]12 the results were Luciferase inh inactive, hNpr1 antagonist 5%, HEK cytotox -9% and NIH3T3 tox -4%.
Screening COc1ccc(-c2onc(C)c2C(=O)NCc2c(OC)cc(OC)cc2OC)cc1 returned Luciferase inh inactive, hNpr1 antagonist -10%, HEK cytotox 32µM* and NIH3T3 tox inconclusive.
Screening COc1ccccc1-c1[nH]nc2ncc(-c3cnn(C)c3)nc12 returned Luciferase inh inactive, hNpr1 antagonist 3%[70.6 µM], HEK cytotox 35µM* and NIH3T3 tox inconclusive.
For Cc1cccc(NC(=O)N2CCC(CCNC(=O)C3(c4ccccc4)CC3)CC2)c1 the results were HEK cytotox inconclusive and NIH3T3 tox -30%.
O=C(Cc1c[nH]c2ncc(-c3cccnc3)cc12)Nc1ccc(C(F)(F)F)cc1 was read as Luciferase inh inactive, hNpr1 antagonist inconclusive, HEK cytotox inconclusive and NIH3T3 tox inconclusive.
COc1cccc(C(CC(=O)NCCc2ccc(OC)c(OC)c2)c2c[nH]c3ccccc23)c1 (stereo not drawn) was read as Luciferase inh inactive, hNpr1 antagonist inconclusive, HEK cytotox 45µM* and NIH3T3 tox inconclusive.
Fc1ccc(-c2ccc3ncc(Nc4ccc5c(c4)OCO5)n3n2)cc1 was read as Luciferase inh inactive, hNpr1 antagonist -11%[70.6 µM], HEK cytotox 79µM* and NIH3T3 tox inconclusive.
Screening Cc1cc(=O)n(CC(=O)Nc2ccccc2C)c(-c2ccc(Cl)cc2)n1 returned Luciferase inh inactive, hNpr1 antagonist -3%, HEK cytotox inconclusive and NIH3T3 tox 35µM*.
For Cc1ccc(C(=O)N2CCN(C(=O)c3nc4cccnc4n(CCc4ccccc4)c3=O)CC2)cc1 the results were HEK cytotox inconclusive and NIH3T3 tox -22%.
For Cc1ccc(-n2nc3n(c2=O)CCN(C(=O)c2ccc(Cl)cc2)C3)cc1 the results were HEK cytotox -2% and NIH3T3 tox -1%.
`Cn1ncc2c(C(=O)Nc3cccnc3)cc(-c3ccccc3C(F)(F)F)nc21` gave HEK cytotox inactive and NIH3T3 tox inactive.
Screening O=C1NCc2ccccc2CC12CCN(Cc1ccncc1Cl)CC2 returned HEK cytotox -19% and NIH3T3 tox -1%.
